Reference: PubChem BioAssay AID1347426 (Functional Genomics Laboratory (NCATS/FGL), 2020)
In all, about 31,000 sequences went through this assay and about 1,400 (4.5%) were called active.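 How the source made its calls: active means median seed-adjusted z-score above 1 or below -1; inactive means the rest.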 The entries come from a sample that favours actives as a whole.

assay: Novel Modifiers of Survival Motor Neuron (SMN) Protein: Gene Identification via Genome-wide siRNA Screen; details: HEK293T SMN2-luciferase reporter, siRNA knockdown, 72 h; actives lie on both sides;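 further: luminescence tracks full-length SMN protein made from the SMN2 reporter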
Method in brief: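 HEK293T cells stably carrying an SMN2 promoter/splicing cassette–luciferase reporter were reverse-transfected with 1 pmol siRNA per well (druggable-genome library, 3 siRNAs per gene) and grown 72 h at 37 °C. Luminescence, normalized to negative-control siRNA and log10-transformed, was scored as MAD.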

| Sequence | median seed-adjusted z-score |
| --- | --- |
| CAGCUGAUGCGGACCAAGATT against RASSF4 | 0.29 (inactive) |
| CAACUUCCACUGUUUCCGATT against RRAGC | -0.557 (inactive) |
| GCUUCUAUUUAGUCACGAATT against AKAP9 | -1.22 (active) |
| CCAGAGUCCUGUUCGAUUUTT against USP30 | -0.646 (inactive) |
| GCAGAAUUCUCCUACCAAATT against ENTPD3 | -0.28 (inactive) |
| CUUUGACAGUGUUCGUGAATT against SGOL2 | 0.114 (inactive) |
| CAUUGGGCCUAGAAAUUCATT against CNKSR1 | 0.217 (inactive) |
| GAACUAAUCCUGUUCAACATT against ATXN3 | 0.04 (inactive) |
| GGAUAUCCGCCUUCACAGATT against BAG4 | 0.111 (inactive) |
| CACUAUAUCUAUAUCGAAATT against PLD1 | 0.518 (inactive) |
| GGCUAUUAUUGACAUGGUUTT against PDE8B | 0.217 (inactive) |
| CAAACUUAAAGGUCAGAAATT against WHSC1 | 1.17 (active) |
| CGCCGACUCUAUUCAUGCATT against RAB22A | 0.321 (inactive) |
| GCAUCACCUUCUUUCGGAUTT against UNC13A | -2.1 (active) |
| CUAUCACCUGGACUGUAUATT against RNF11 | -0.365 (inactive) |
| AGACGACGGCGAUGAGGAATT against RALY | 0 (inactive) |
| AGUUCUUCCUAAUCCGAGATT against DOLPP1 | 0.00977 (inactive) |
| GGAGGUCUCCUACAUCAAATT against ZAN | 0.736 (inactive) |
| UCACUGUGCUACAUCAUCATT against MYL7 | -1.21 (active) |
| CCAUAAUGAUAGAGUUUAATT against SLC24A4 | 0.0358 (inactive) |
| GGUUGUUAGUGGAUCAUCATT against FBXW11 | 0.206 (inactive) |
| GCAACGGGUUUGGAGUCAATT against KRT75 | 0.0773 (inactive) |

| Sequence | median seed-adjusted z-score |
| --- | --- |
| GCCUUAAGAUCUCGGCGUATT against PTPRK | 0 (inactive) |
| GGACCACUAUUUACAGCAATT against FUCA2 | 0.562 (inactive) |
| CCAGUGAUGUAAGUUCUUATT against GCG | -1.18 (active) |
| CGAGUGGACCUACGAGGAATT against ARID3C | -1.32 (active) |
| GUCACAAGAUGGUCAAAAATT against CTNND2 | -0.0491 (inactive) |
| GCAGUUCCAUGGUACACCATT against ASAH1 | 0.421 (inactive) |
| GCUCAGAUGUUAUUCGGGATT against SKIV2L | 0.209 (inactive) |
| CUCCUGCAGUUGAAGGUGATT against FKBP8 | -0.304 (inactive) |
| GAAUCAAGACAAACCCGAATT against TTN | 0.872 (inactive) |
| GGAGUGAAGACUUCGAGAATT against KCNN2 | -0.0251 (inactive) |
| GGGACAAGUUCGUCAUCUUTT against CRYAA | -1.03 (active) |
| CAGUGGAUAUAUCCAGUCATT against RAB20 | -0.334 (inactive) |
| AGUGAGAUUUGAAGAGAUUTT against ADC | -0.157 (inactive) |
| CCACGUGUCUAACACCAAUTT against KRT79 | 0.338 (inactive) |
| CCAGACAGGAGGAACCAUATT against HDAC11 | 0.259 (inactive) |
| CAUCGGCUAUGACAACAUUTT against PSTPIP2 | 0.0136 (inactive) |
| UCCCAAACCUUCACCAUCATT against THAP8 | -0.872 (inactive) |
| GGAUAUGAGUUACAUGACATT against GALNT5 | -0.279 (inactive) |
| GAGCUGAUCUGUUACAAGUTT against DAK | -0.372 (inactive) |
| GUAUAGGGCCUGUAAGUUUTT against LANCL1 | 0 (inactive) |
| GGAGGCUCGUUUUCCCGUATT against EGR4 | 0 (inactive) |
| AUGUGCACCUGACUACUCATT against KRT35 | -0.1 (inactive) |

| Sequence | median seed-adjusted z-score |
| --- | --- |
| AGCUCCAUCUCGACCACAATT against FMOD | -1.32 (active) |
| GUAACAACAUCAUCCUAGATT against HSPG2 | 0.478 (inactive) |
| GAUUUUCACUUGCAACUCATT against PDP2 | -0.0726 (inactive) |
| GGAUCGUAAAAAUAGCAAATT against DGKA | -1.36 (active) |
| GUGGGAGUCGGGACAUAUATT against MAFK | 1.73 (active) |
| GUCUAAUGCACUUAGCUAATT against HEL308 | 0.229 (inactive) |
| GGCGAAUUCCAUACCGUUATT against NEK2 | -0.276 (inactive) |
| AGGCCCUAGUGCUCAGAUATT against MMS19 | 0.0142 (inactive) |
| GACAGUUUCCCUACAAGAATT against MAP2K7 | -0.772 (inactive) |
| CCAGGGACCAAGAGAAAGATT against RCE1 | -1.19 (active) |
| UCACAGUCACAUACAGAGATT against SNRPD3 | -2.69 (active) |
| AGUUUAAUCGGAAAGCCUUTT against NANS | -1.54 (active) |
| GGAGUUGAAGGCCUACAAATT against APOE | 0.0321 (inactive) |
| GAAGGUUUCUGUGCCCUCATT against SLC4A9 | 0 (inactive) |
| CCAACGAUCUGGACCGUGUTT against MED16 | -0.6 (inactive) |
| CGGUAUCACCGUUGAUGAATT against ARID1A | -1.14 (active) |
| GCAUCGACAUGGUUUCCGATT against GABRB3 | 0.0757 (inactive) |
| GCAUAGGAUUCAUUGAGUUTT against NME1 | 0.188 (inactive) |
| GGUUUGGGAUGGGAAUUGATT against SUPT16H | 1.2 (active) |
| AAUCGCUCAUGGUUUUUAATT against LRFN3 | 0.483 (inactive) |
| GAGUGGACUGUGGAAGAUATT against RCOR1 | -1.13 (active) |
| ACCGCUUCAUGUCUGCGUATT against SF3A2 | -1.7 (active) |

| Sequence | median seed-adjusted z-score |
| --- | --- |
| GCCUGGUUAUAUAACCGGATT against EP300 | -0.2 (inactive) |
| UCUGCUAUUUGGUCCUGAATT against TOMM34 | -0.503 (inactive) |
| GAUAUUGCACAAAUCUAUATT against UBE2D1 | 0.508 (inactive) |
| GCUCCGCAAAUGUGGUUGATT against ZNF714 | 0 (inactive) |
| GGAGAGAGCUCUCACAUCUTT against PPT1 | 0.727 (inactive) |
| GCAGCAACAUUAUUGUCUUTT against CLDN17 | 0 (inactive) |
| GCUCAACUCUCAUUCGGCATT against ZNF550 | 0.131 (inactive) |
| CCUUUACGUUCAAAUCACATT against ZNF268 | 0.0358 (inactive) |
| GUACCUUGAGAAGAAAUUUTT against ACCN1 | -0.325 (inactive) |
| CAAACAUCCAUAUCUAUGATT against NMT1 | 0.18 (inactive) |
| GGAGAUUAGCAAGACCAUUTT against HOXC10 | 0.000966 (inactive) |
| GGACGCAGGUUUCUGUUUATT against CHRFAM7A | 0.115 (inactive) |
| CUAUAUCUCCAACACUUUUTT against SMARCD3 | 0.247 (inactive) |
| CCAUGGCAGUACCAACUAGTT against CREM | -2.37 (active) |
| GGAUGUUCACAACCGAAUUTT against CTNNB1 | 0.0802 (inactive) |
| GGCAGUACAUGUACGAUGATT against AGXT2L2 | -0.0495 (inactive) |
| CAGGCAAAGUUCGACAGUATT against HEPH | -0.293 (inactive) |
| CAUCUUAAGUGUUUUACAUTT against LMO4 | -0.067 (inactive) |
| GGUACUCCAGAGUAUAACATT against CMYA5 | -0.858 (inactive) |
| GCAAUGAGAUGAACACCGATT against NPEPL1 | 1.12 (active) |
| CAGUCUUUAUGCAAUGGAATT against TYR | 0.131 (inactive) |
| UGAAAAACAUUAACAAGCATT against RNASE7 | 1.07 (active) |

| Sequence | median seed-adjusted z-score |
| --- | --- |
| CCACGGUGAUAACAGACAUTT against ALDH8A1 | 0.0628 (inactive) |
| GAAGUAAGUUUGUUGUAGATT against PGAP1 | -0.272 (inactive) |
| GCAAGGCAGCUGUUCUGAATT against PGLS | 0.188 (inactive) |
| GAAAGGCUUUGACCAAUCUTT against ZNF319 | 0.256 (inactive) |
| UCUUAUCCUUUGUCGCAGATT against LMO3 | 0.496 (inactive) |
| CAAGAUCAAGAGUUCCUGATT against CYP2B6 | 0.454 (inactive) |
| CCCUAUCAGUCCAAUGGAATT against PRDM4 | 0.0804 (inactive) |
| CGACAGAGGCAGACACAGATT against BATF | -0.0501 (inactive) |
| CAAUAAGGCUCAUGCACAATT against GNAQ | -1.23 (active) |
| CGAAUUCAGGUCAACAAUATT against TRERF1 | -0.0952 (inactive) |
| GAAUGACCCUGUACCCUAUTT against TAF2 | -0.243 (inactive) |
| GCUGUGAAAUUGUUUCGAATT against IREB2 | 0 (inactive) |
| GCGGAGCAUUUGCAACAAATT against NR6A1 | -0.287 (inactive) |
| GGUUGACUCAGAUACUACATT against CENPE | 0.298 (inactive) |
| CCAUUGAUGGAGUCAGAUUTT against POLD2 | 0.97 (inactive) |
| GCAACAGCAUUAUGACCCATT against COL10A1 | -0.0291 (inactive) |
| AGAUCAAGUUUGCCCUAAATT against HDGF2 | 0 (inactive) |
| CCACCUUUGCAACGCGGAATT against TPSD1 | 0.0848 (inactive) |
| GCAACAACCUGAUUAAGGATT against MED24 | -2.3 (active) |
| GAACUGCACGUGUACAACATT against HCFC1 | 1.47 (active) |
